Screening results (PubChem)
An excerpt weighted towards active compounds, which were near 7.8% of everything screened.
HCV inhibitor: inhibitors of hepatitis C virus infection; Huh7.5.1 HCVcc-Cre infection, luciferase reporter, 44 h; Potency, µM (highest dose often 41.8 µM), actives largely listed as inhibitors; 3.4% of 340,000 active; active = well fitted inhibition curve with a large enough effect; inconclusive = small, poorly fitted or top-dose-only effect, or another doubt; inactive = no such curve, though single readings can be large or run the other way
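Infectious HCVcc-Cre (~0.5 moi) was added to cells just after compound, with cells seeded 4 h earlier at 1,000 per well. Luciferase activity after 44 h culture reported infection; substrate was incubated 15 min at room temperature before reading.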
MARV entry inh: Marburg virus entry inhibition | Marburg virus pseudotyped entry inhibition, cell reporter | Potency, µM (series often up to 37.8 µM), actives largely listed as inhibitors | 1.8% of 300,000 active; calls by dose curve; tested in HEK293 cells
HCMV antiviral: blocks human cytomegalovirus replication | HFF cells, HCMV-luciferase reporter, 72 h; active compounds read low | activity change, negative = inhibition, % at 57.5 µM | 4.5% of 410,000 active | AID 1259415; in the data active = activity change below about -60%; inconclusive = no clear call, values can overlap the other calls; inactive = above about -39%
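Inhibition of viral replication was scored as loss of reporter luminescence in HFFs infected with HCMV-luciferase (MOI 1 PFU/cell) for 72 h; compounds tested at 2 doses, normalized to buffer and Salinomycin controls.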
VACV mCherry inh: vaccinia inhibition (mCherry reporter) | Potency, µM (doses to about 36.5 µM), actives largely listed as inhibitors | 0.63% of 310,000 active | Vaccinia virus mCherry reporter infection, fluorescence; calls by dose curve; tested in A549 cells; also: nearly all actives have a fitted effect of over 35% in size
LASV entry inh: blocks Lassa virus binding to or entry into cells; Lassa virus pseudotype entry inhibition, cell reporter; Potency, µM (highest dose often 37.9 µM), actives largely listed as inhibitors; 1.2% of 300,000 active; calls by dose curve; tested in HEK293 cells; also: nearly all actives have a fitted effect of over 50% in size
Vaccinia Venus: inhibitors of vaccinia virus (Venus reporter); Vaccinia virus Venus reporter expression, fluorescence; Potency, µM (doses to about 36.5 µM), most hits filed as inhibitors; 0.46% of 330,000 active; AID 720580; calls by dose curve; tested in A549 cells; also: nearly all actives have a fitted effect of over 30% in size
Each line names hits and unclear results; the compound was inactive in the other large screens.

Cc1ccc(NN2C(=O)C=C(c3ccccc3)C2=O)cc1	MARV entry inh 11.2µM, LASV entry inh inconclusive
CC1(C)CC(=O)/C(=C\c2cccc([N+](=O)[O-])c2)C(C)(C)N1	MARV entry inh inconclusive, HCMV antiviral -85.9, VACV mCherry inh inconclusive, LASV entry inh inconclusive
CCC(=NCc1ccco1)c1c(O)n(-c2ccc(C)cc2)c(=O)[nH]c1=O	MARV entry inh inconclusive, LASV entry inh 0.58µM (no result: VACV mCherry inh, Vaccinia Venus)
O=C(NCCc1ccccn1)C1CC12CCN(C(=O)c1ccc(F)cc1Cl)CC2 (configuration not stated)	none (no result: HCV inhibitor, MARV entry inh, HCMV antiviral, LASV entry inh)
CCOc1cccc(C(=O)Nc2ccc3oc(Cc4ccc(Cl)cc4)nc3c2)c1	HCV inhibitor inconclusive, MARV entry inh inconclusive, HCMV antiviral -60.3, LASV entry inh inconclusive, Vaccinia Venus inconclusive (no result: VACV mCherry inh)
O=C(NNc1nc(-c2ccccc2)cs1)c1cccs1	HCV inhibitor inconclusive, MARV entry inh inconclusive, LASV entry inh inconclusive
COc1cc(C(=O)Nc2ccc(NC(=O)C3CCCCC3)nc2)cc(OC)c1OC	HCV inhibitor inconclusive (no result: LASV entry inh)
COc1ccccc1CNC(=O)CCC1N=C2c3ccccc3N=C(SCC(=O)NCCc3ccc(OC)c(OC)c3)N2C1=O (configuration not stated)	none (no result: HCV inhibitor, MARV entry inh)
C/C(=N\NC(=O)CN(c1ccccc1)S(=O)(=O)c1ccccc1[N+](=O)[O-])C(C)(C)C	MARV entry inh inconclusive, HCMV antiviral -63
Cc1ccc(SCC(=O)NCC2COc3ccccc3O2)cc1 (configuration not stated)	HCMV antiviral -65
Cc1cc(C(=O)COC(=O)C2=NNC(=O)CC2)c(C)n1-c1ccccc1	none (no result: VACV mCherry inh, Vaccinia Venus)
NNC(=O)CN1C(c2ccccc2)=Nc2ccc(Br)cc2C1c1ccccc1 (configuration not stated)	LASV entry inh inconclusive
COc1ccc(C(=O)N(Cc2ccccc2)c2cccc(C)c2)cc1	HCMV antiviral -60.2 (no result: MARV entry inh, VACV mCherry inh, LASV entry inh, Vaccinia Venus)
CCOC(=O)c1c(-c2ccccc2)oc2ccc(N(C(C)=O)S(=O)(=O)c3cc(C)ccc3C)cc12	HCMV antiviral -106 (no result: HCV inhibitor)
COc1ccc(/C=C/C(=O)Nc2nc3n(n2)C(c2ccccc2)C=C(c2ccc(Cl)cc2)N3)cc1 (configuration not stated)	LASV entry inh inconclusive (no result: HCV inhibitor)
O=C(C[n+]1ccccc1Cl)c1ccc(O)c(O)c1	none (no result: HCV inhibitor, MARV entry inh, HCMV antiviral, LASV entry inh)
CCOc1ccccc1NC(=O)CSc1ncc(S(=O)(=O)c2ccc(C)c(C)c2)c(N)n1	none (no result: HCV inhibitor, MARV entry inh)
Cc1nc2ccc(NC(=O)c3cccc(S(=O)(=O)N4CC(C)OC(C)C4)c3)cc2s1 (configuration not stated)	HCV inhibitor 2.8µM, LASV entry inh inconclusive, Vaccinia Venus inconclusive (no result: VACV mCherry inh)
Cn1c(NCCCN2CCOCC2)nc2c1c(=O)n(Cc1ccc(Cl)cc1Cl)c(=O)n2C	HCV inhibitor 11.2µM, MARV entry inh inconclusive, HCMV antiviral inconclusive (no result: VACV mCherry inh, Vaccinia Venus)
CCSc1nnc2n(-c3ccc(OC)cc3)c(=O)c3c4c(sc3n12)CCCC4	HCMV antiviral -85
O=C(N/N=C/c1ccncc1)c1cc(Br)ccc1OCc1ccccc1	HCV inhibitor 8.9µM, MARV entry inh inconclusive
Cc1ccc(-c2nn3c(C)nnc3s2)cc1NC(=O)c1ccc(-c2cccc(Cl)c2)o1	HCV inhibitor inconclusive, MARV entry inh 9.2µM, HCMV antiviral inconclusive, LASV entry inh inconclusive
Cn1c2c(c(=O)n(C)c1=O)C(c1ccccc1OC(F)F)C1=C(CCCC1=O)N2 (configuration not stated)	HCV inhibitor 2.8µM (no result: VACV mCherry inh, Vaccinia Venus)
CS(=O)(=O)c1nc2ccccc2n1Cc1ccccc1	HCMV antiviral -67 (no result: VACV mCherry inh, Vaccinia Venus)
CC1CC(CC(=O)NNc2nc(-c3ccccc3)cs2)C(=O)O1 (configuration not stated)	none (no result: MARV entry inh, VACV mCherry inh, LASV entry inh, Vaccinia Venus)
Cc1ccc(-n2nc(CO)c(C(=O)NC(C)c3ccccc3)n2)cc1C (configuration not stated)	HCMV antiviral -63, LASV entry inh inconclusive (no result: HCV inhibitor)
COc1ccc(-c2noc(-c3ccc(N4CCCCC4C)c([N+](=O)[O-])c3)n2)cc1OC (configuration not stated)	none (no result: HCV inhibitor)
CCOC(=O)CSc1nc2ccsc2c(=O)n1C1CCN(C(=O)OCC)CC1	MARV entry inh inconclusive (no result: VACV mCherry inh, Vaccinia Venus)
COc1cc(C(=O)NC(c2ccc(Cl)cc2)c2cc(Cl)c3cccnc3c2O)cc(OC)c1OC (configuration not stated)	VACV mCherry inh 16µM, LASV entry inh inconclusive, Vaccinia Venus inconclusive (no result: HCV inhibitor, MARV entry inh)
CCCc1cc(=O)oc2c(C)c(OCC(=O)NCCCn3ccnc3)ccc12	none
COCCCNC(=O)c1ccc(Cn2c(SCc3ccc(F)cc3)nc3cccnc32)cc1	none (no result: HCV inhibitor, MARV entry inh)
CC1(C)CC(CC(=O)NNc2nc(-c3ccccc3)cs2)C(=O)O1 (configuration not stated)	MARV entry inh 1.3µM
Cc1nc2c(sc(=S)n2Cc2ccco2)c(=O)n1CC(=O)Nc1ccccc1F	HCV inhibitor inconclusive (no result: MARV entry inh, LASV entry inh)
Cc1ccccc1CSc1nc2c(sc3ccccc32)c(=O)n1CCCC(=O)NCCCOC(C)C	none (no result: HCV inhibitor)
COc1cccc(C(=O)Nc2cccc(NC(=O)c3cccs3)c2)c1	HCV inhibitor inconclusive (no result: MARV entry inh, VACV mCherry inh, LASV entry inh, Vaccinia Venus)
COc1ccccc1CNC(=O)CSCc1cnn(-c2ccccc2)c1-n1cccc1	HCV inhibitor inconclusive, LASV entry inh inconclusive (no result: VACV mCherry inh, Vaccinia Venus)
Cc1nnc(NC(=O)c2ccc(N3CCCC3=O)cc2)s1	HCV inhibitor inconclusive
CCc1ccccc1NC(=O)COC(=O)c1cn(CC)c2nc(C)ccc2c1=O	none (no result: HCV inhibitor)
Nc1nc(=O)n(C2OC(CO)C(O)C2O)cc1F (configuration not stated)	HCMV antiviral -99.0, VACV mCherry inh 2µM (no result: HCV inhibitor, MARV entry inh, LASV entry inh)
CC(C)n1c(N2CCN(CC(=O)NCc3cccs3)CC2)nc2ccccc21	MARV entry inh inconclusive (no result: VACV mCherry inh, Vaccinia Venus)
COc1ccc(C)cc1NC(=O)C1CCC(CNS(=O)(=O)c2ccc3c(c2)CCCC(=O)N3)CC1 (configuration not stated)	Vaccinia Venus inconclusive (no result: HCV inhibitor, MARV entry inh)
Cn1c(=O)c2c(nc(N3CCN(c4ccccn4)CC3)n2Cc2ccc(Cl)cc2Cl)n(C)c1=O	none
N#CCSc1nc2c(sc(=S)n2Cc2ccco2)c(=O)n1-c1ccc(F)cc1	HCV inhibitor inconclusive, MARV entry inh inconclusive, HCMV antiviral -107 (no result: VACV mCherry inh, Vaccinia Venus)
Cc1ccc(S(C)(=O)=O)cc1C(=O)Nc1cccc(S(=O)(=O)N2CCCCCC2)c1	HCV inhibitor inconclusive (no result: MARV entry inh, VACV mCherry inh, LASV entry inh, Vaccinia Venus)
Cc1nc2ccccc2c(=O)n1NC(=O)c1c(O)c2c(n(CC(C)C)c1=O)CCCC2	HCV inhibitor inconclusive, MARV entry inh inconclusive, HCMV antiviral inconclusive (no result: VACV mCherry inh, Vaccinia Venus)
O=c1[nH]c(=O)n(C2OC(CO)C(O)C2O)cc1F (configuration not stated)	HCV inhibitor inconclusive, MARV entry inh inconclusive, VACV mCherry inh 1µM, LASV entry inh 2µM, Vaccinia Venus inconclusive (no result: HCMV antiviral)
COc1cc2c(cc1OC)C(COc1ccc3c(C)cc(=O)oc3c1)N(C(=O)CC(C)C)CC2 (configuration not stated)	none (no result: HCV inhibitor)
CCc1cc(C(=O)NCCN2Cc3ccccc3OC(c3ccsc3)C2)n(C)n1 (configuration not stated)	none (no result: HCV inhibitor, MARV entry inh, HCMV antiviral, LASV entry inh)
CCOc1cccc(C(=O)Nc2cccc(-c3nnc(-c4ccc(C)cc4)o3)c2)c1	HCV inhibitor inconclusive, MARV entry inh inconclusive, HCMV antiviral -70.4
